Molecules are shown by their SMILES.

The values that follow come from the supplement of paper PMC12669032.

One test deals with Fusobacterium nucleatum subsp. animalis. Nature of the test: growth AUC relative to DMSO control (median of replicates) (fraction); higher = more growth (less inhibition), active = hit call of the paper. Conditions: 20 µM; 24 h;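 active = AUC reduced over 20% with Padj below 0.05 in at least 2 of 3 replicates; inactive = otherwise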. The essentials: (§1)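 Gut bacterial monocultures were grown anaerobically at 37 °C in mGAM from a starting OD600 of 0.05 with 20 µM compound (1% DMSO), in round-bottom 96-well plates under pierced gas-permeable seals, and OD600 was read hourly for 24 h. With the minimum OD set to 0, area under the growth curve was normalised to the plate median of solvent-only wells, or to row and column medians on the industrial chemical plate. Each value is the median of three biological replicates grown on separate days.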
As to `C#CCOC(=O)[C@@H](C)Oc1ccc(Oc2ncc(Cl)cc2F)cc1`, the “growth AUC” value was 0.903 (inactive).

Take `c1ccc2cc3c(ccc4ccccc43)cc2c1`: the “growth AUC” value was 1.01 (inactive).

Consider `CN(C)C=O`, for which the “growth AUC” value was 1.11 (inactive).

For `COc1nc(N)nc(NC(C)(C)C)n1`, the “growth AUC” value was 0.964 (inactive).

Take `Cc1ccc(Cl)cc1`: the “growth AUC” value is 1.1 (inactive).

On to `O=C(O)Cc1c(Cl)ccc(Cl)c1Cl`, for which the “growth AUC” value is 0.928 (inactive).

On to `O=c1oc(-c2ccccc2)nc2ccccc12`, for which the “growth AUC” value is 0.935 (inactive).

Take `COC(=O)c1cccc(C)c1S(=O)(=O)NC(=O)Nc1nc(OCC(F)(F)F)nc(N(C)C)n1`: the “growth AUC” value is 0.956 (inactive).

As to `COc1cc(OC)nc(NC(=O)NS(=O)(=O)Nc2ccccc2C(=O)N(C)C)n1`, the “growth AUC” value is 0.94 (inactive).

In the case of `O=S(Cc1ccc(Cl)cc1)c1ccc(Cl)cc1` (stereo not drawn), the “growth AUC” value was 0.94 (inactive).

In the case of `CCOc1ccc2c(c1)C(C)=CC(C)(C)N2`, the “growth AUC” value was 1.03 (inactive).

Turning to `CC(C)COC(=O)COc1cc(Cl)c(Cl)cc1Cl`, the “growth AUC” value was 1.01 (inactive).

In the case of `CN(C)C(=O)Nc1cc(C(C)(C)C)on1`, the “growth AUC” value was 0.959 (inactive).

On to `C=CCc1ccc(OC)c(OC)c1`, for which the “growth AUC” value was 1.06 (inactive).

As for `CCNc1nc(NCC)nc(OC)n1`, the “growth AUC” value is 1.01 (inactive).

In the case of `CCOC(=O)c1nc(C(Cl)(Cl)Cl)n(-c2ccc(Cl)cc2Cl)n1`, the “growth AUC” value is 0.995 (inactive).

With `Oc1ccc2ccccc2c1N=Nc1ccccc1`, the “growth AUC” value was 1 (inactive).

As for `O=C(Nc1ccc(Cl)cc1C(O)c1ccccc1)c1ccncc1` (stereo not drawn), the “growth AUC” value was 1.08 (inactive).

For the molecule `CSC(=O)c1cccc2nnsc12`, the “growth AUC” value was 1.12 (inactive).

In the case of `Cc1ccc2c(c1)[C@H](Nc1nc(N)nc(C(C)F)n1)[C@@H](C)C2` (stereo partly drawn), the “growth AUC” value was 0.857 (inactive).

Turning to `CCOC(=O)c1cnn(C)c1S(=O)(=O)NC(=O)Nc1nc(OC)cc(OC)n1`, the “growth AUC” value was 1.09 (inactive).

For `C/C=C/C(=O)Oc1c(C(C)CCCCCC)cc([N+](=O)[O-])cc1[N+](=O)[O-]` (mixture of isomers), the “growth AUC” value was 0.94 (inactive).

For the molecule `CCOC(=O)C(C)N(C(=O)c1ccccc1)c1ccc(Cl)c(Cl)c1` (stereo not drawn), the “growth AUC” value is 1.02 (inactive).

Turning to `COC(=O)c1c(Cl)ccc(Cl)c1OC`, the “growth AUC” value was 0.968 (inactive).

As for `c1ccc(Sc2ccccc2)cc1`, the “growth AUC” value is 1.08 (inactive).

On to `O=C(O)Cc1c[nH]c2ccccc12`, for which the “growth AUC” value was 1.02 (inactive).

Consider `Cc1cc(C)c(C2=C(O)C3(CCCC3)OC2=O)c(C)c1`, for which the “growth AUC” value was 0.947 (inactive).

For `CC(=O)Oc1c(Cl)c(Cl)c(Cl)c(Cl)c1Cl`, the “growth AUC” value was 0.782 (inactive).

Regarding `CCNc1nc(NC(C)CC)nc(OC)n1` (stereo not drawn), the “growth AUC” value was 1.05 (inactive).

In the case of `COc1cc(OC)nc(NC(=O)NS(=O)(=O)Nc2ccccc2C(=O)C2CC2)n1`, the “growth AUC” value is 0.97 (inactive).

As to `CCCCC(CC)COC(=O)COc1cc(Cl)c(Cl)cc1Cl` (stereo not drawn), the “growth AUC” value was 0.9 (inactive).

With `CSc1nnc(C(C)(C)C)c(=O)n1/N=C/C(C)C`, the “growth AUC” value was 1.08 (inactive).

As for `CC[N+](CC)(CC(=O)Nc1c(C)cccc1C)Cc1ccccc1.O=C([O-])c1ccccc1`, the “growth AUC” value was 1.02 (inactive).

On to `CCCCOCCOCCOCc1cc2c(cc1CCC)OCO2`, for which the “growth AUC” value is 0.992 (inactive).

Regarding `CC(C)N(C(=O)CS(=O)(=O)[O-])c1ccc(F)cc1.[Na+]`, the “growth AUC” value was 0.956 (inactive).

Consider `CN(C)C(=O)Nc1ccc(Oc2ccc(Cl)cc2)cc1`, for which the “growth AUC” value is 0.849 (inactive).

With `[S]`, the “growth AUC” value is 1.01 (inactive).

As for `COC(=O)c1csc(C)c1S(=O)(=O)NC(=O)n1nc(OC)n(C)c1=O`, the “growth AUC” value is 0.942 (inactive).

On to `COc1c(Cl)ccc(Cl)c1C(=O)O`, for which the “growth AUC” value was 0.914 (inactive).

The subject of the next test is Lactobacillus gasseri. Described as above. Conditions: 20 µM; 24 h. In a few lines:
as §1
As to `C#CCOC(=O)[C@@H](C)Oc1ccc(Oc2ncc(Cl)cc2F)cc1`, the “growth AUC” value is 0.962 (inactive).

As for `c1ccc2cc3c(ccc4ccccc43)cc2c1`, the “growth AUC” value is 0.969 (inactive).

As to `CN(C)C=O`, the “growth AUC” value is 1.01 (inactive).

As for `COc1nc(N)nc(NC(C)(C)C)n1`, the “growth AUC” value is 0.933 (inactive).

With `Cc1ccc(Cl)cc1`, the “growth AUC” value is 1.06 (inactive).

With `O=C(O)Cc1c(Cl)ccc(Cl)c1Cl`, the “growth AUC” value was 1.06 (inactive).

On to `O=c1oc(-c2ccccc2)nc2ccccc12`, for which the “growth AUC” value was 0.971 (inactive).

As for `COC(=O)c1cccc(C)c1S(=O)(=O)NC(=O)Nc1nc(OCC(F)(F)F)nc(N(C)C)n1`, the “growth AUC” value was 1.05 (inactive).

Consider `COc1cc(OC)nc(NC(=O)NS(=O)(=O)Nc2ccccc2C(=O)N(C)C)n1`, for which the “growth AUC” value was 1.03 (inactive).

For the molecule `O=S(Cc1ccc(Cl)cc1)c1ccc(Cl)cc1` (stereo not drawn), the “growth AUC” value is 0.899 (inactive).

`CCOc1ccc2c(c1)C(C)=CC(C)(C)N2`: the “growth AUC” value was 0.992 (inactive).

As to `CC(C)COC(=O)COc1cc(Cl)c(Cl)cc1Cl`, the “growth AUC” value is 0.91 (inactive).

Consider `CN(C)C(=O)Nc1cc(C(C)(C)C)on1`, for which the “growth AUC” value was 1.06 (inactive).

For `C=CCc1ccc(OC)c(OC)c1`, the “growth AUC” value was 1.03 (inactive).

As for `CCNc1nc(NCC)nc(OC)n1`, the “growth AUC” value is 0.921 (inactive).

For the molecule `CCOC(=O)c1nc(C(Cl)(Cl)Cl)n(-c2ccc(Cl)cc2Cl)n1`, the “growth AUC” value was 1.02 (inactive).

For `Oc1ccc2ccccc2c1N=Nc1ccccc1`, the “growth AUC” value was 0.973 (inactive).

Consider `O=C(Nc1ccc(Cl)cc1C(O)c1ccccc1)c1ccncc1` (stereo not drawn), for which the “growth AUC” value was 0.966 (inactive).

Consider `CSC(=O)c1cccc2nnsc12`, for which the “growth AUC” value is 0.934 (inactive).

On to `Cc1ccc2c(c1)[C@H](Nc1nc(N)nc(C(C)F)n1)[C@@H](C)C2` (stereo partly drawn), for which the “growth AUC” value was 0.982 (inactive).

For the molecule `CCOC(=O)c1cnn(C)c1S(=O)(=O)NC(=O)Nc1nc(OC)cc(OC)n1`, the “growth AUC” value is 1.1 (inactive).

For the molecule `C/C=C/C(=O)Oc1c(C(C)CCCCCC)cc([N+](=O)[O-])cc1[N+](=O)[O-]` (mixture of isomers), the “growth AUC” value was 0.273 (active).

Consider `CCOC(=O)C(C)N(C(=O)c1ccccc1)c1ccc(Cl)c(Cl)c1` (stereo not drawn), for which the “growth AUC” value was 0.935 (inactive).

On to `COC(=O)c1c(Cl)ccc(Cl)c1OC`, for which the “growth AUC” value was 0.979 (inactive).

For `c1ccc(Sc2ccccc2)cc1`, the “growth AUC” value is 1.1 (inactive).

Turning to `O=C(O)Cc1c[nH]c2ccccc12`, the “growth AUC” value is 1.22 (inactive).

As for `Cc1cc(C)c(C2=C(O)C3(CCCC3)OC2=O)c(C)c1`, the “growth AUC” value is 1.09 (inactive).

With `CC(=O)Oc1c(Cl)c(Cl)c(Cl)c(Cl)c1Cl`, the “growth AUC” value was 0.871 (inactive).

On to `CCNc1nc(NC(C)CC)nc(OC)n1` (stereo not drawn), for which the “growth AUC” value is 1.11 (inactive).

Consider `COc1cc(OC)nc(NC(=O)NS(=O)(=O)Nc2ccccc2C(=O)C2CC2)n1`, for which the “growth AUC” value is 1.07 (inactive).

In the case of `CCCCC(CC)COC(=O)COc1cc(Cl)c(Cl)cc1Cl` (stereo not drawn), the “growth AUC” value is 1.06 (inactive).

Turning to `CSc1nnc(C(C)(C)C)c(=O)n1/N=C/C(C)C`, the “growth AUC” value was 1.08 (inactive).

Consider `CC[N+](CC)(CC(=O)Nc1c(C)cccc1C)Cc1ccccc1.O=C([O-])c1ccccc1`, for which the “growth AUC” value is 0.967 (inactive).

Consider `CCCCOCCOCCOCc1cc2c(cc1CCC)OCO2`, for which the “growth AUC” value is 1.03 (inactive).

For the molecule `CC(C)N(C(=O)CS(=O)(=O)[O-])c1ccc(F)cc1.[Na+]`, the “growth AUC” value is 1.01 (inactive).

Consider `CN(C)C(=O)Nc1ccc(Oc2ccc(Cl)cc2)cc1`, for which the “growth AUC” value is 0.926 (inactive).

For the molecule `[S]`, the “growth AUC” value was 0.959 (inactive).

On to `COC(=O)c1csc(C)c1S(=O)(=O)NC(=O)n1nc(OC)n(C)c1=O`, for which the “growth AUC” value is 0.805 (inactive).

As to `COc1c(Cl)ccc(Cl)c1C(=O)O`, the “growth AUC” value is 1.26 (inactive).
